NPC1 promoter act: activates the NPC1 promoter | hit rate 2.4% among 320,000 | Huh7 NPC1 promoter luciferase reporter, 24 h | AID 485313 | Potency, µM (titrated, usually from 9.22 µM), for inactives: at the top dose activation, hits mostly activators; also: % of control where 0% means no effect; nearly all actives have a fitted effect of over 60% in size
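Compounds in DMSO were transferred onto Huh7 NPC1-luciferase reporter cells pre-incubated 2 h; after 24 h at 37 °C, Amplite reagent was dispensed and luminescence recorded 10 min later.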
SMN2 splice up: increases expression of the SMN2 splice variant; HEK293 SMN2-luciferase splicing reporter, luminescence, 30-36 h; Potency, µM (series often up to 46.1 µM), for the others: at the highest dose activity change, positive = activation, most hits filed as activators; hit rate 2.8% among 210,000; also: % of control where 0% means no effect; nearly all actives have a fitted effect of over 55% in size
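qHTS luciferase splicing reporter: luminescence rises when SMN2 exon 7 is included in transfected HEK293 cells. Compound exposure lasted 30-36 h at 37C, with 4.5 mM final sodium butyrate as control, followed by a ONE-Glo read.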
Luc counter: blocks Kinase-Glo luciferase, a counter-screen artifact; Q27757; Kinase-Glo luciferase, ATP luminescence, 8 min; Potency, µM (doses to about 38.3 µM), without a hit: at the highest dose activity change, negative = inhibition, most hits filed as inhibitors; hit rate 0.28% among 200,000; AID 1379; also: % is scaled to controls: 0 for no effect and ±100 for the full control effect; nearly all actives have a fitted effect of over 60% in size
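Luminescence was the read-out, taken after 8-minute incubation at ambient temperature. Luciferase turned over luciferin with 10 uM ATP in imidazole pH 7.2 buffer containing KCl, MgCl2, Tween 20 and BSA.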
FLuc modulator: firefly luciferase modulation, counter-screen for miR-21 project | P08659 | purified FLuc, Km substrates, luminescence inhibition | Potency, µM (highest dose often 57.5 µM), inactives show top-dose activity change, negative = inhibition, actives largely listed as inhibitors | hit rate 6.9% among 360,000 | AID 588342;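 also: plate controls were vehicle for no effect and reference inhibitor for full effect; nearly all actives have a fitted effect of over 55% in size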
Target sequence (P08659 whole entry, looked up): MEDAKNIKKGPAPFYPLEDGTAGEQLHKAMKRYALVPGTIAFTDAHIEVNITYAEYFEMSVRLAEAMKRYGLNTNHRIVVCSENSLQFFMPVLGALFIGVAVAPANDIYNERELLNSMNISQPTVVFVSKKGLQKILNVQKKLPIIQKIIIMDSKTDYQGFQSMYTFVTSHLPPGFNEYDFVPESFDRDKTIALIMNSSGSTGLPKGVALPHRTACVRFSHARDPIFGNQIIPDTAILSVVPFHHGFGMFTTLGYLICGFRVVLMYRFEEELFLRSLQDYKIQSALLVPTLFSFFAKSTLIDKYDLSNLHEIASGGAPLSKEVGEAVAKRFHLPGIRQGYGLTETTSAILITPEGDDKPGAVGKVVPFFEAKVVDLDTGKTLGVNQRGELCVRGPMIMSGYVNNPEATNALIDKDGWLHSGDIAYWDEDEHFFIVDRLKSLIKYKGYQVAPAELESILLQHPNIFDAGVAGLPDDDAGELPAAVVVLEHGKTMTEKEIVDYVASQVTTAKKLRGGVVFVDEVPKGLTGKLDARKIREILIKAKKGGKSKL
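Purified P. pyralis luciferase (10nM final) with 10uM D-luciferin and 10uM ATP (Km levels) in 50mM Tris acetate pH 7.5, 10mM Mg acetate, 0.01% Tween-20, 0.05% BSA; qHTS 6-point titration, ~60 µM downward; luminescence read.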
Rab9 prom act: Rab9 promoter activation | AID 485297 | Potency, µM (titrated, usually from 9.22 µM), for inactives: at the highest dose activation, negative = inhibition, usual class: activators | hit rate 2.8% among 320,000 | Huh7 Rab9 promoter-luciferase reporter, luminescence, 24 h; also: % of control where 0% means no effect; nearly all actives have a fitted effect of over 60% in size
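Luminescence read-out: Huh7 cells stably expressing Rab9-luciferase, treated 24 h with compound at 37 °C, then lysed with luciferase reagent for 10 min at ambient before reading.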
ELG1 genotox: inducers of genotoxicity in HEK293T ELG1-luciferase cells; HEK293T ELG1-luciferase reporter, luminescence, 16 h; Potency, µM (titrated, usually from 46 µM), without a hit: at the top dose activity change, positive = activation, most hits filed as activators; hit rate 1.3% among 330,000; also: % of control where 0% means no effect; nearly all actives have a fitted effect of over 60% in size
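Genotoxic stress is detected as increased luminescence from luciferase-tagged ELG1 in HEK293T cells, measured with ONE-Glo after a 16 hr treatment at 37 °C.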
Starred values were filed as active, the others as inactive; ? = inconclusive; . = no result shown; [ ] = another dose, or the depositor's remark. Sampled rows, rich in hits. Any-hit rate of the full collection: about 7.5%. Calls follow the shape of the dose curve; as a rule, active = well fitted curve in the direction sought with a large enough effect; inconclusive = small, poorly fitted or top-dose-only effect, or another doubt; inactive = no such curve, though single readings can be large; an effect the other way counts as inactive or inconclusive. Potency is read from the fitted curve at half-maximal effect.

SMILES	NPC1 promoter act	SMN2 splice up	Luc counter	FLuc modulator	Rab9 prom act	ELG1 genotox
CCC(/C=C1\Sc2ccc(OC)cc2N1CCO)=C\c1sc2ccc(OC)cc2[n+]1CCO	-4%	-74%	10µM*	15µM*	-9%	-11%
O=C(N/N=C/c1ccccn1)NC12CC3CC(CC(C3)C1)C2	?	.	.	17µM*	?	4%
CC(C)c1cnc2c(c1SCC(=O)c1ccccc1)c(=O)n(C)c(=O)n2C	.	.	.	-11%	.	.
CCOC(=O)Nc1sc2c(c1C#N)CCCC2	?	30%	-3%	15µM*	4µM*	15µM*
Clc1ccc(OCCCN2CCCCC2)c(Br)c1	?	?	-1%	15µM*	?	9%
COc1ccc(-c2nc3ccccc3nc2-c2ccc(OC)c(OC)c2)cc1OC	1%	.	.	5%	7%	4%
O=C(NC1CC(=O)N(c2cccc(F)c2)C1)c1cc2ccccc2o1 (stereo unspecified)	.	.	.	4%	.	.
Cc1cc(-c2nnc(SCC(=O)Nc3cccc(F)c3)n2N)n[nH]1	-4%	.	.	-2%	0%	1%
CCc1ccc(NC(=O)c2ccc(F)c(S(=O)(=O)N3CCN(c4cc(C)ccc4C)CC3)c2)cc1	.	.	.	-8%	.	.
CCCc1cc(=O)oc2cc(C)cc(OC(C)C(=O)NCCCn3ccnc3)c12 (stereo unspecified)	1%	.	.	-1%	2%	5%
CCn1c(SCC(=O)Nc2ccc(OCc3ccccc3)cc2)nnc1-c1ccco1	-4%	-32%	7%	15µM*	-4%	-9%
CC(=O)Nc1cccc(/C(C)=N/NC(=O)c2ccc(O)cc2)c1	4%	8%	2%	?	2%	0%
CCOc1ccc(NC(=O)CN(C)C(=O)c2cccc3ccccc23)cc1OCC	-3%	.	.	3%	-5%	0%
O=C(Cc1ccc(F)cc1)OCC(=O)c1cc2ccccc2o1	9%	7%	1%	21µM*	2%	1%
Cc1cc(/C=C2\SC(N)=NC2=O)c(C)n1-c1ccc(F)cc1	19%	.	0%	0.85µM*	19%	10%
CC(C)c1ccccc1-n1c(SCc2cc(=O)oc3ccc4ccccc4c23)nnc1-c1cccnc1	2%	-71%	5%	5%	-7%	-15%
COc1ccc(-c2nn(-c3ccccc3)cc2C(=O)NC2CCC(C)CC2)cc1 (stereo unspecified)	-3%	.	.	0%	-8%	7%
COc1cc(/C=N/Nc2cc(C)nc(N)n2)ccc1O	2%	.	.	9.5µM*	-4%	?
Cc1cc(=O)[nH]c(N/N=C/c2sccc2C)n1	7%	?	11µM*	?	28%	11%
CC(=O)Nc1ccc(C(=O)OCC(=O)c2cccc([N+](=O)[O-])c2)cc1	2%	-4%	3%	1%	-7%	1%
COc1ccccc1Nc1ccc(C(=O)NC2CCCCC2)cn1	2%	-11%	-6%	13µM*	1%	?
Brc1ccc2nc(N3CCN(c4ccccc4)CC3)sc2c1	1.8µM*	3.2µM*	2%	?	1µM*	2.3µM*
Cc1cc(Cl)ccc1NC(=O)C1CCCN(c2nnc(C)c3c(C)n(-c4ccccc4)nc23)C1 (stereo unspecified)	.	.	.	0%	.	.
CCC1CN(C(=O)N2CCC(C(=O)NCCN(C)C)CC2)c2ccccc2O1 (stereo unspecified)	.	.	.	-6%	.	.
Cc1cccc(/C(N)=N/OC(=O)c2ccc(Br)o2)c1	22%	?	-14%	4.3µM*	2%	?
SMILES	NPC1 promoter act	SMN2 splice up	Luc counter	FLuc modulator	Rab9 prom act	ELG1 genotox
O=C(Nc1nnc(Cc2ccccc2F)s1)c1ccccc1Cl	1%	.	.	-3%	6%	3%
O=C(Nc1cccc(Cl)c1)c1nc[nH]c1C(=O)N1CCc2ccccc2C1	-2%	.	.	-1%	-1%	5%
O=C(O)CCC(=O)Nc1ccc(N2CCCCCC2)cc1	10%	?	2%	19µM*	-4%	0%
O=C(Nc1ccc(Cl)cc1)C1CCN(c2nc3ccccc3nc2C(F)(F)F)CC1	.	.	.	2%	.	.
Cn1c(NC(=O)c2cc(-c3ccc4c(c3)OCO4)nc3ccccc23)cc(=O)n(C)c1=O	30%	10µM*	?	2.1µM*	20%	?
Cc1ccc(C2=NNC(C(O)C(O)C(O)C(O)CO)S2)cc1 (stereo unspecified)	2%	-29%	0%	21µM*	12%	?
O=C1c2ccccc2-c2nc3ccccc3n21	30%	.	.	15µM*	?	11%
Cc1cc(C)c2nc(N3CCCC(C(=O)NCCCN4CCOCC4)C3)sc2c1 (stereo unspecified)	23%	14µM*	-4%	?	?	15%
CC(=O)Oc1ccc(-c2csc(Nc3cccc(C)n3)n2)cc1	2.2µM*	.	.	3.4µM*	?	13µM*
O=C(CN1C(=O)CCC1=O)Nc1nc(-c2ccc3ccccc3c2)cs1	26%	27%	1%	17µM*	?	14%
COc1ccc(-c2nc(-c3cccnc3)no2)cc1	0.63µM*	.	.	2.4µM*	0.45µM*	?
CCc1ccc(-c2cc(C(=O)N3N=C(C(F)F)CC3(O)C(F)F)c3ccccc3n2)cc1 (stereo unspecified)	21%	9%	-4%	5.4µM*	28%	0%
O=C(O)CCC(=O)c1ccc2c(c1)OCCO2	1%	12%	-1%	-14%	6%	0%
CN(C)c1nc(N)c(C(=O)Nc2cccnc2)nc1Cl	.	11µM*	-11%	.	.	.
COC(=O)c1c(-c2ccc(F)cc2)csc1NC(=O)C1CCCO1 (stereo unspecified)	17%	0%	0%	27µM*	23%	7%
CCn1ccc2cc(S(=O)(=O)N3CCCN(C(=O)Nc4ccccc4F)CC3)ccc21	.	.	.	-11%	.	.
O=C(c1ccc2ccccc2c1)N1CCCC1	-2%	.	.	3%	-5%	9%
CC(C)c1ccc(Nc2ncccc2C(=O)O)cc1	0.63µM*	16µM*	-7%	2.7µM*	0.4µM*	?
CCOC(=O)C1CCN(C(=O)c2ccc(NC(=O)c3nsc4ccccc34)cc2)CC1	.	.	.	15µM*	.	.
COc1ccc2c(c1)CCc1sc(NC(=O)c3cccc(Br)c3)nc1-2	.	.	.	-13%	.	.
CCc1nnc(NC(=O)c2cc(Cl)ccn2)s1	2.2µM*	.	.	15µM*	2.5µM*	16µM*
Cc1ncc(CO)c(CO)c1O	-3%	6%[20.6 µM]	3%[17.1 µM]	5%	-5%	2%
O=C1N=C(N2CCCCC2)S/C1=C\c1cn[nH]c1-c1ccccc1	21%	?	1%	7.6µM*	15%	-1%
Cc1nc(-c2ccccn2)nc(N(C)c2ccccc2)c1Cl	-1%	.	.	15µM*	-2%	-9%
